Assay outcomes from PubChem.
The list is not random: actives were taken first. Their share in the collection is about 12%.
NS1 inh = inhibitors of influenza NS1 protein function; Potency, µM (titrated, usually from 46.1 µM), for inactives: at the top dose activity, positive = more growth; hit rate 0.4% among 270,000; AID 2326; further: potency means the concentration at half of the fitted maximal effect; actives are rising curves; nearly all actives have a fitted effect of over 50% in size
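In this qHTS, NS1 from influenza A is expressed in budding yeast, where it slows growth. Cells are switched from glucose to 2% galactose medium (pH 6.0, -URA), treated with compound, and growth recovery is read at OD600.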
CHX counter = counter-screen for Shiga toxin inhibitors: cycloheximide protein synthesis inhibition; cell reporter, cycloheximide protein synthesis inhibition counterscreen; max response, %; hit rate 12% among 300,000; AID 2314; in the data active means max response mostly above about 13%, no sharp cut-off; inactive means mostly below about 14%; further: read at 38.3 µM for the half of the compounds with a filed dose; 0% is about no effect
Shiga inhibitor = blocks Shiga toxin action in Vero cells | Vero cells, Shiga toxin protein synthesis inhibition reporter | inhibition, % at 38.7 µM | hit rate 9.2% among 290,000; in the data active means inhibition mostly above about 28%, no sharp cut-off; inactive means mostly below about 43%; further: 0% is about no effect
SARS PLP yeast = SARS-CoV PLP inhibition in yeast; S. cerevisiae expressing SARS-CoV PLpro, growth rescue; hit rate 0.19% among 330,000; AID 485353; Potency, µM (top dose mostly 32.9 µM), for inactives: at the highest dose activity, positive = growth rescue, usual class: activators; further: potency means the concentration at half of the fitted maximal effect; 0% is about no effect; nearly all actives have a fitted effect of over 55% in size
The depositor's hits bear a star; ? = inconclusive; nt = no result given. Unless noted, the call rests on the fitted dose curve.

SMILES	NS1 inh	CHX counter	Shiga inhibitor	SARS PLP yeast
COc1cccc(C(=O)C2CCCN(C(=O)CCC3=NNC(=O)CC3)C2)c1 (stereo unspecified)	0%	16*	46*	-1%
CC1CC1C(=O)Nc1nc(-c2ccccc2)cs1 (stereo unspecified)	-113%	39*	84*	-27%
C/C(=N\NC(=O)c1cccc(C)c1)c1cccc(NC(=O)c2ccco2)c1	-20%	19*	32	-4%
CCN(CC)S(=O)(=O)c1cc(C(=O)Nc2cc(C)[nH]n2)ccc1Cl	0%	67*	117*	-2%
CC(=O)N1CCn2c3c(c4cc(C)ccc42)CCCC31 (stereo unspecified)	-35%	1	11	-1%
COC(=O)c1sccc1NC(=O)c1cc2c(s1)CCCC2	-42%	13*	-10	0%
CN(C)C(CNc1ncnc2ccccc12)c1c(F)cccc1Cl (stereo unspecified)	-4%	-8	-8	4%
COc1ccccc1N1C(=O)c2ccccc2NC1c1ccc(O)cc1 (stereo unspecified)	0%	0	-2	-1%
O=C(COc1ccc(Cl)cc1Br)OCC(=O)c1ccc[nH]1	nt	nt	nt	-3%
CC(C)COC(=O)NCCCOC(=O)Nc1ccccc1	?	37*	16	-5%
O=C1c2ccccc2C(=O)N1OCc1ccccc1[N+](=O)[O-]	5%	24*	82	1%
O=C(COC(=O)c1ccc(Cl)nc1)NCCc1ccc(F)cc1	nt	nt	nt	-8%
O=C(Cn1nc(-c2ccccc2)ccc1=O)Nc1cccc(NC(=O)c2ccccn2)c1	nt	8	-13	-2%
CC(=O)c1cccc(N(CC(=O)Nc2ccc(F)cc2)S(C)(=O)=O)c1	4%	11*	41*	2%
Cc1ccc2oc(Nc3nc(C)cc(C)n3)nc2c1	-3%	11*	31	-1%
Nc1[nH]n(-c2ccccc2)c(=O)c1N=Nc1ccc2c(c1)OCCO2	-5%	33*	59*	-2%
COCC1CCCN(Cc2cn(-c3ccccc3)nc2-c2ccc3c(c2)OCO3)C1 (stereo unspecified)	-1%	1	12	0%
CC1(C)CC(=O)C(C=Nc2ccccc2C(=O)O)=C(O)C1	0%	11	12	-4%
O=C(CN(c1cccc(C(F)(F)F)c1)S(=O)(=O)c1ccc(Cl)c([N+](=O)[O-])c1)NCc1ccc(F)cc1	0%	6	15	4%
C/C(=C\C(=O)c1ccc(Cl)cc1Cl)N(C)C	nt	14	32*	2%
COc1ccccc1Nc1ccc(NS(=O)(=O)c2ccc(C(C)=O)cc2)cc1	-5%	10	67	-4%
COc1ccc(OCc2nnc(SCC(=O)N3C(C)CCCC3C)o2)cc1 (stereo unspecified)	-19%	-2	29	-1%
O=C(NCc1cccs1)C1CC(c2ccccc2O)=NO1 (stereo unspecified)	0%	27*	51*	-6%
N=C(N)c1ccc(-c2ccc(-c3ccc(C(=N)N)cc3)o2)cc1	-37%	nt	nt	nt
CCC(=O)Nc1cccc(NC(=S)NC(=O)c2ccc(Cl)cc2)c1	7%	22*	24	1%
SMILES	NS1 inh	CHX counter	Shiga inhibitor	SARS PLP yeast
O=C(COC(=O)c1ccccc1Br)NCCC1=CCCCC1	nt	29*	75*	-7%
Cc1cccc(NC(=O)c2ccc(C(=O)c3ccccc3)o2)c1	-5%	37*	73*	-1%
CCOc1ccccc1OCCn1nc2ccccc2n1	-5%	2	40	-4%
Cc1nc(SCC(=O)Nc2ccc3[nH]c(=O)[nH]c3c2)nc(C)c1C	nt	nt	nt	3%
COC(=O)C(C(=O)OC)N1C(=O)CCC1=O	4%	-2	-10	1%
Cc1ccc(C2=NN(C(=O)CNCCO)C(c3cccs3)C2)cc1 (stereo unspecified)	2%	42*	47	0%
O=C(Oc1ccc(-c2ccccc2)cc1)N1CCOCC1	-1%	39*	109*	0%
Cc1ccc(S(=O)(=O)N2Cc3ccccc3CC2C(=O)Nc2ccc3c(c2)OCO3)cc1 (stereo unspecified)	-4%	30*	60*	6%
NCC(O)C1CCCCCCC1 (stereo unspecified)	-6%	nt	nt	nt
COc1ccc2cc3cc(C(=O)N4CCN(C5CCCCC5)CC4)oc3nc2c1	-2%	6	7	7%
COc1ccc(N(C(=O)CNC(=O)c2ccco2)C(C(=O)NCC2CCCO2)c2ccccc2)cc1 (stereo unspecified)	-20%	-6	-7	-2%
CCOn1c(-n2nc(C)cc2C)nc2ccccc2c1=O	7%	-5	-13	-2%
C=CCNC(=S)NNC(=O)c1ccc2c(c1)OCO2	-1%	3	19	-4%
Cc1ccc(NC(=S)NC(=O)C2CCCC2)c(Br)c1	nt	nt	nt	-18%
CCOC(=O)Nc1cc(Br)c2c(c1)OCCO2	-9%	34*	41	-10%
CC(=O)c1c(C)[nH]c(C(=O)Nc2cccc(S(=O)(=O)N(C)C)c2)c1C	nt	31*	50	2%
CC(Oc1ccc(Cl)cc1Cl)c1nc(-c2ccc(NC(=O)c3ccccn3)cc2)no1 (stereo unspecified)	-5%	28*	71*	-6%
